Where “and” joins values, the source holds several entries; their conditions need not be identical. Identical values can stand only once. Results filed as inconclusive are left out. Some compounds were tested as several samples or in several runs, with calls that do not always agree. Calls of active or inactive are those of the source. Rule for the calls: active = hit-call score of the fitted dose curve at least 0.9, where 1 is the maximum; inconclusive = response in the unintended direction; inactive = score below 0.9.
Tests used:
[1] = target: zebrafish Estrogen Receptor (ER1), esr1 (gene 259252) (UniProt P57717); assay: ATG_zfER1_XSP2: Attagene TRANS-FACTORIAL Multi-Species (XSP2) HepG2 Assay for zebrafish Estrogen Receptor (ER1) (AID 2283816)
Outline: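 After 24 h compound exposure, RNA from transfected HepG2 cells was reverse-transcribed and reporter transcripts resolved by capillary electrophoresis. The TRANS format reads exogenous zebrafish ER1-Gal4 chimera activity on GAL4-UAS elements; gain of signal against DMSO.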

[2] = target: chicken Estrogen Receptor (ERa), ESR1 (gene 396099) (UniProt P06212); assay: ATG_chERa_XSP2: Attagene TRANS-FACTORIAL Multi-Species (XSP2) HepG2 Assay for chicken Estrogen Receptor (ERa) (AID 2283817);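 note: actives raise reporter signal above DMSO so AC50 reflects ER activation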
Outline: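 Readout: fluorescent reporter-transcript fragments resolved by capillary electrophoresis after RT-PCR and HpaI cut. Chicken ERa-Gal4 fusion in transiently transfected HepG2, dosed for 24 h; activity taken as increase over DMSO baseline.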

[3] = test system: zebrafish Estrogen Receptor (ER2a), gene 317734; assay: ATG_zfER2a_XSP2: Attagene TRANS-FACTORIAL Multi-Species (XSP2) HepG2 Assay for zebrafish Estrogen Receptor (ER2a) (AID 2283818);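 note: hits raise reporter mRNA so AC50 reflects activation of zebrafish ER2a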
Outline: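 Multiplexed trans-reporter readout: RT-PCR then capillary electrophoresis of reporter transcripts after 24 h compound treatment. Human HepG2 carries transfected zebrafish ER2a-Gal4 chimera; 3 nM 6-alpha-fluorotestosterone plus 1.5 nM norgestrel present. Induction scored against DMSO.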

[4] = test system: chicken Androgen Receptor (AR), gene 422165; assay: ATG_chAR_XSP2: Attagene TRANS-FACTORIAL Multi-Species (XSP2) HepG2 Assay for chicken Androgen Receptor (AR) (AID 2283819);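 note: hits raise reporter mRNA above DMSO so potency is for activation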
Outline: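 Readout is reporter mRNA induction via RT-PCR/capillary electrophoresis after 24 h chemical exposure, positive direction relative to DMSO. Transiently transfected HepG2 express chimeric chicken AR–GAL4; AR stimulated by 3 nM 6-alpha-fluorotestosterone and 1.5 nM norgestrel.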

[5] = test system: frog Estrogen Receptor (ER), gene 398734; assay: ATG_frER1_XSP2: Attagene TRANS-FACTORIAL Multi-Species (XSP2) HepG2 Assay for frog Estrogen Receptor (ER) (AID 2283821);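 note: hits raise reporter mRNA above DMSO baseline so potency means agonist or activator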
Outline: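 Reporter mRNA induction, detected as fluorescence after RT-PCR and capillary electrophoresis, is the endpoint; activity is fitted upward against DMSO. Cells are human liver HepG2 carrying transfected NR-Gal4 chimeras with GAL4-UAS-driven reporters, harvested 24 h post-dosing.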

[6] = test system: zebrafish Estrogen Receptor (ER2b), gene 317733; assay: ATG_zfER2b_XSP2: Attagene TRANS-FACTORIAL Multi-Species (XSP2) HepG2 Assay for zebrafish Estrogen Receptor (ER2b) (AID 2283823);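 note: fitted upward as reporter gain over DMSO so potency reflects activation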
Outline: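 Cells used were HepG2, transiently transfected with chimeric nuclear receptor-Gal4 reporter units. After 24 h of chemical treatment, reporter transcripts were amplified by RT-PCR, labelled and sized by capillary electrophoresis, with induction analysed relative to DMSO.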

[7] = target: Estrogen receptor (Homo sapiens) (UniProt P03372); assay: ATG_hERa_XSP2: Attagene TRANS-FACTORIAL Multi-Species (XSP2) HepG2 Assay for human Estrogen Receptor (ERa) (AID 2283827)
Outline: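 Trans-activation of exogenous human ERa-Gal4 chimera read in HepG2 as reporter transcript after 24 h exposure; medium included 3 nM 6-alpha-fluorotestosterone and 1.5 nM norgestrel. Quantified by RT-PCR with capillary electrophoresis, positive-direction fitting against DMSO.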

[8] = test system: frog Estrogen Receptor (ER2), gene 100174814; assay: ATG_frER2_XSP2: Attagene TRANS-FACTORIAL Multi-Species (XSP2) HepG2 Assay for frog Estrogen Receptor (ER2) (AID 2283828)
Method: ATG_XSP2_multi-species_TRANS is a cell-based, multiplexed assay created by modifying the existing Attagene TRANS-FACTORIAL system to include a panel of nuclear receptors from some or all the following species: human (Homo sapiens), mouse (Mus musculus), frog (Xenopus laevis), zebrafish (Danio rerio), chicken (Gallus gallus), and turtle (Chrysemys picta). The ECOTOX-FACTORIAL format uses HepG2, a human liver cell line, with measurements taken at 24 hours after chemical dosing in a 24-well plate. Xsp2 included 3 nM 6-alpha-fluorotestosterone and 1.5 nM norgestrel to stimulate the androgen receptor.ATG_frER2_XSP2 is one of 29 assay components measured or calculated from the ATG_XSP2_multi-species_TRANS assay. It is designed to make measurements of mRNA induction, a form of inducible reporter, as detected with fluorescence intensity signals by Reverse transcription polymerase chain reaction (RT-PCR) and Capillary electrophoresis technology.The assay endpoint ATG_frER2_XSP2 was analyzed in the positive analysis fitting direction relative to DMSO as the negative control and baseline of activity. Using a type of inducible reporter, measures of mRNA for gain-of-signal activity can be used to understand the reporter gene at the transcription factor-level as they relate to the gene ER. Furthermore, this assay endpoint can be referred to as a primary readout, because this assay has produced multiple assay endpoints where this one serves a reporter gene function. To generalize the intended target to other relatable targets, this assay endpoint is annotated to the nuclear receptor intended target family, where the subfamily is steroidal.
Human liver HepG2 cells are transiently transfected with multiple reporter transcription units (MRTUs) in 6-well plates using FuGene 6 reagent (Roche; 3 ml FuGene/1 mg DNA). The MRTU constructs are regulated by a cis-regulating element (promoter). […] A major difference between the CIS and TRANS system is that in CIS activities of endogenous TFs are measured, whereas the TRANS assay evaluates changes in activities of exogenous, chimeric NR-Gal4 proteins. […] At the end of 24 hour incubation, total RNA was isolated using TriZol reagent (Invitrogen). The isolated RNA is then reverse-transcribed using oligo(dT) primer and Mo-MLV reverse transcriptase (Invitrogen) with DNAse I (Ambion) treatment for 30 min. […] The fragments were purified using Qiaquick PCR columns (Qiagen), analyzed on an ABI 3130xL genetic analyzer (Applied Biosystems) with peak positions identified by using a set of X-rhodamine (ROX)-labeled MapMarker1000 molecular weight standards (BioVentures). […]

[9] = target: Estrogen receptor beta (Homo sapiens) (UniProt Q92731); assay: ATG_hERb_XSP2: Attagene TRANS-FACTORIAL Multi-Species (XSP2) HepG2 Assay for human Estrogen Receptor (ERb) (AID 2283813);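 note: actives raise reporter mRNA above DMSO so AC50 reflects agonist induction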
Outline: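 Transient TRANS reporter system in HepG2: after 24 h of chemical, RNA is reverse-transcribed, reporter cDNA amplified, FAM-labelled and sized by capillary electrophoresis. Induction of the human ERb-Gal4 reporter is measured relative to DMSO.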

[10] = test system: zebrafish Androgen Receptor (AR), gene 100005148; assay: ATG_zfAR_XSP2: Attagene TRANS-FACTORIAL Multi-Species (XSP2) HepG2 Assay for zebrafish Androgen Receptor (AR) (AID 2283825);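 note: hits raise reporter mRNA above DMSO so AC50 reflects agonist-type gain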
Outline: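 After 24 h compound exposure in medium with 3 nM 6-alpha-fluorotestosterone plus 1.5 nM norgestrel, HepG2 cells carrying zebrafish AR–GAL4 reporter constructs were assessed for reporter mRNA gain by RT-PCR and capillary electrophoresis.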

Measured: AC50

zebrafish Estrogen Receptor (ER1), esr1 (gene 259252), sequence (P57717 whole entry, looked up, the tested form may be a part): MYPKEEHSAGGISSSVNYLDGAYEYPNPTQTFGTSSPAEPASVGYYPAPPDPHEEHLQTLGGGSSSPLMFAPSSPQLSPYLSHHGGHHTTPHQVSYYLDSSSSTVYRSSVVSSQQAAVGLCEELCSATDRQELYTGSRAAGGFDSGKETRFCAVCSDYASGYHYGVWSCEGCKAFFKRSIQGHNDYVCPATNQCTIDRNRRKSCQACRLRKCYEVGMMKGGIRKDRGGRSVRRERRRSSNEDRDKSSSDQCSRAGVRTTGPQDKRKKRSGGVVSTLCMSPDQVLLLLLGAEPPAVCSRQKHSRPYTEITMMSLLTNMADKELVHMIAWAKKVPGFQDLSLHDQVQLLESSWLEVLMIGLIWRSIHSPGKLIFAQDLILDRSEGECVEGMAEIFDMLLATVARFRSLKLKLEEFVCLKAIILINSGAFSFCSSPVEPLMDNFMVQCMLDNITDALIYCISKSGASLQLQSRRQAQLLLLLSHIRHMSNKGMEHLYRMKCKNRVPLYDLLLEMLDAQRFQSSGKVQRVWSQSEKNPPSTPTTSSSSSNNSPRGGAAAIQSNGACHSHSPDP
Estrogen receptor (Homo sapiens), sequence (P03372 whole entry, looked up, the tested form may be a part): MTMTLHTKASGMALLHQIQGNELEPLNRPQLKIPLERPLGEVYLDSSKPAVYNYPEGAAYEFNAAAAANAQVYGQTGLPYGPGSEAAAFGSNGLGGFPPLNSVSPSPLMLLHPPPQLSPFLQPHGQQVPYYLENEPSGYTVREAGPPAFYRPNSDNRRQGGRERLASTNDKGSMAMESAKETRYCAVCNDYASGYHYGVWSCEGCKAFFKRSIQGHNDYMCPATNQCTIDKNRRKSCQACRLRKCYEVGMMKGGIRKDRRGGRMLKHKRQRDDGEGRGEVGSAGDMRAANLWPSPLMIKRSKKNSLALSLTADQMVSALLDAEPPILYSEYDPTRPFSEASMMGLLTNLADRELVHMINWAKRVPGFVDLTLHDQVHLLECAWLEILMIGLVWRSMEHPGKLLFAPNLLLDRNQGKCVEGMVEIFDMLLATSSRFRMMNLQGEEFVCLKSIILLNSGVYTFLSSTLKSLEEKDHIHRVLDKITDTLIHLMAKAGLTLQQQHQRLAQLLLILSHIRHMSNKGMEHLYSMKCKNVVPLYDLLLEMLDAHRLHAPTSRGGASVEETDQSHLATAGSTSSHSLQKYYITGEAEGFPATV
chicken Estrogen Receptor (ERa), ESR1 (gene 396099), sequence (P06212 whole entry, looked up, the tested form may be a part): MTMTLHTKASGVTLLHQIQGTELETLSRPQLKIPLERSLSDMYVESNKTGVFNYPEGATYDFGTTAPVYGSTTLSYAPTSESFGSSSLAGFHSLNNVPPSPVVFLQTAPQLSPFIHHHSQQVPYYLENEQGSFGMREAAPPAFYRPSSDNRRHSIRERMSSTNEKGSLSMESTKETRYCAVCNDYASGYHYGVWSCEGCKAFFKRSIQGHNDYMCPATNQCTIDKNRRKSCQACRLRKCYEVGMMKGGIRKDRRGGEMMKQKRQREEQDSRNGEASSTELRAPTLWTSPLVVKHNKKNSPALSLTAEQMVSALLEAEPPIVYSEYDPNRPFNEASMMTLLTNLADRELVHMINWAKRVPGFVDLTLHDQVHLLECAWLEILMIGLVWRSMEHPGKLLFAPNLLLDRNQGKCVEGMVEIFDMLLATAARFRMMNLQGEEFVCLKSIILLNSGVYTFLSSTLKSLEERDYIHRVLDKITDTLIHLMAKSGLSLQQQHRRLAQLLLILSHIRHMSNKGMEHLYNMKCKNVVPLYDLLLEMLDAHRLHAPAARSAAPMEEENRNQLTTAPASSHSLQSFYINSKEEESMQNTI
Estrogen receptor beta (Homo sapiens), sequence (Q92731 whole entry, looked up, the tested form may be a part): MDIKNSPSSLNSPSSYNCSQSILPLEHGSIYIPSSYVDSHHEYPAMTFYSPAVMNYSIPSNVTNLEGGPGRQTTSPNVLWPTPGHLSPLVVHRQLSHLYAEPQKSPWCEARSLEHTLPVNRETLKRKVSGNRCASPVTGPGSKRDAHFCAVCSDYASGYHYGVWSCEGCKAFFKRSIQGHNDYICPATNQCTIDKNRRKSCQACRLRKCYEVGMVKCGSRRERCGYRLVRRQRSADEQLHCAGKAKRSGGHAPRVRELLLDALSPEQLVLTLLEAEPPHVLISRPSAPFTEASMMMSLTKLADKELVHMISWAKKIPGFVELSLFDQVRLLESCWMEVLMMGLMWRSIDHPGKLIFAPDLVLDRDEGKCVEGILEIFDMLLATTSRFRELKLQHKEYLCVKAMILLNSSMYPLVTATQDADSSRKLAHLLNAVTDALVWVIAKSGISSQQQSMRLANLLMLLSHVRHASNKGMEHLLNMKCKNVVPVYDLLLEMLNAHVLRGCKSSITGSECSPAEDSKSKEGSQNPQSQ

c1ccc(B(c2ccccc2)c2ccccc2)cc1
active: [1] 59.7 µM and 22 µM | [2] 5.78 µM and 3.86 µM | [3] 7.9 µM and 9.53 µM | [5] 7.06 µM and 7.56 µM | [6] 18.1 µM and 10.8 µM | [7] 7.53 µM and 3.43 µM | [8] 6.89 µM and 5.72 µM
inactive: [4]

C(=C(c1ccccc1)c1ccccc1)c1ccccc1
inactive: [9] | [1] | [5]
active: [2] 29.1 nM | [6] 165 nM | [7] 46.1 nM | [8] 25.3 nM

C#C[C@]1(O)CC[C@H]2[C@@H]3CCc4cc(OC)ccc4[C@H]3CC[C@@]21C
active: [1] 10.2 nM and 3.1 nM | [2] 0.189 nM and 0.519 nM | [3] 0.272 nM and 0.0819 nM | [5] 0.598 nM and 0.0823 nM | [6] 1.1 nM and 0.373 nM | [7] 0.111 nM and 0.0826 nM | [8] 3.94 nM and 1.23 nM

O=C(OCCOCCOCCOC(=O)c1ccccc1)c1ccccc1
inactive: [1] | [2] | [4] | [5] | [6] | [10] | [7] | [8]
active: [6] 153000 nM | [7] 26700 nM

Reference: PubChem BioAssay (EPA / NIEHS)
